In PubChem BioAssay one finds composite z-score and z-score data, which are given here for 5 molecules.

Assay [1] in a line: binders of probe aFSTL3 on microarray, primary screen, stem cell growth factor project, biochemical, small-molecule microarray, fluorescence 635/667 (AID 1064).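 Also: measures binding of the biotinylated anti-FSTL3 antibody to printed compounds.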 As to conditions: higher = more signal.
Assay [2] can be described thus: binders from COS7 lysate, DM2A8 probe, primary screen, torsin A project, cell lysate, small-molecule microarray, fluorescence 635/667 (AID 1065). To be noted: higher = more signal, COS7 lysate expressing mutant human TOR1A.
The nature of assay [3]: binders of probe aFGF2 on microarray, primary screen, stem cell growth factor project, biochemical, small-molecule microarray, fluorescence 635/667 (AID 1067).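 Also: measures binding of biotinylated aFGF2 protein to printed compounds on slides; z-score merges feature fluorescence and signal-to-noise across triplicate slides.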 To be noted: higher = more signal.
A short description of assay [4]: binders of probe aFGF10 on microarray, primary screen, stem cell growth factor project, biochemical, small-molecule microarray, fluorescence 635/667 (AID 1071).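 Also: score merges 667 nm spot intensity and signal to noise from triplicate slides.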 To be noted: higher = more signal.
Assay [5] deals with Neurogenic locus notch homolog protein 2 (Homo sapiens) (UniProt Q04721). Kind of assay: Notch2 binders on small-molecule microarrays, primary screen, biochemical, small-molecule microarray, 635 nm fluorescence, stem cell growth factors (AID 1073). As to conditions: Notch2 binding, higher = more signal.
Sequence of Neurogenic locus notch homolog protein 2 (Homo sapiens) (Q04721 whole entry, looked up, canonical isoform): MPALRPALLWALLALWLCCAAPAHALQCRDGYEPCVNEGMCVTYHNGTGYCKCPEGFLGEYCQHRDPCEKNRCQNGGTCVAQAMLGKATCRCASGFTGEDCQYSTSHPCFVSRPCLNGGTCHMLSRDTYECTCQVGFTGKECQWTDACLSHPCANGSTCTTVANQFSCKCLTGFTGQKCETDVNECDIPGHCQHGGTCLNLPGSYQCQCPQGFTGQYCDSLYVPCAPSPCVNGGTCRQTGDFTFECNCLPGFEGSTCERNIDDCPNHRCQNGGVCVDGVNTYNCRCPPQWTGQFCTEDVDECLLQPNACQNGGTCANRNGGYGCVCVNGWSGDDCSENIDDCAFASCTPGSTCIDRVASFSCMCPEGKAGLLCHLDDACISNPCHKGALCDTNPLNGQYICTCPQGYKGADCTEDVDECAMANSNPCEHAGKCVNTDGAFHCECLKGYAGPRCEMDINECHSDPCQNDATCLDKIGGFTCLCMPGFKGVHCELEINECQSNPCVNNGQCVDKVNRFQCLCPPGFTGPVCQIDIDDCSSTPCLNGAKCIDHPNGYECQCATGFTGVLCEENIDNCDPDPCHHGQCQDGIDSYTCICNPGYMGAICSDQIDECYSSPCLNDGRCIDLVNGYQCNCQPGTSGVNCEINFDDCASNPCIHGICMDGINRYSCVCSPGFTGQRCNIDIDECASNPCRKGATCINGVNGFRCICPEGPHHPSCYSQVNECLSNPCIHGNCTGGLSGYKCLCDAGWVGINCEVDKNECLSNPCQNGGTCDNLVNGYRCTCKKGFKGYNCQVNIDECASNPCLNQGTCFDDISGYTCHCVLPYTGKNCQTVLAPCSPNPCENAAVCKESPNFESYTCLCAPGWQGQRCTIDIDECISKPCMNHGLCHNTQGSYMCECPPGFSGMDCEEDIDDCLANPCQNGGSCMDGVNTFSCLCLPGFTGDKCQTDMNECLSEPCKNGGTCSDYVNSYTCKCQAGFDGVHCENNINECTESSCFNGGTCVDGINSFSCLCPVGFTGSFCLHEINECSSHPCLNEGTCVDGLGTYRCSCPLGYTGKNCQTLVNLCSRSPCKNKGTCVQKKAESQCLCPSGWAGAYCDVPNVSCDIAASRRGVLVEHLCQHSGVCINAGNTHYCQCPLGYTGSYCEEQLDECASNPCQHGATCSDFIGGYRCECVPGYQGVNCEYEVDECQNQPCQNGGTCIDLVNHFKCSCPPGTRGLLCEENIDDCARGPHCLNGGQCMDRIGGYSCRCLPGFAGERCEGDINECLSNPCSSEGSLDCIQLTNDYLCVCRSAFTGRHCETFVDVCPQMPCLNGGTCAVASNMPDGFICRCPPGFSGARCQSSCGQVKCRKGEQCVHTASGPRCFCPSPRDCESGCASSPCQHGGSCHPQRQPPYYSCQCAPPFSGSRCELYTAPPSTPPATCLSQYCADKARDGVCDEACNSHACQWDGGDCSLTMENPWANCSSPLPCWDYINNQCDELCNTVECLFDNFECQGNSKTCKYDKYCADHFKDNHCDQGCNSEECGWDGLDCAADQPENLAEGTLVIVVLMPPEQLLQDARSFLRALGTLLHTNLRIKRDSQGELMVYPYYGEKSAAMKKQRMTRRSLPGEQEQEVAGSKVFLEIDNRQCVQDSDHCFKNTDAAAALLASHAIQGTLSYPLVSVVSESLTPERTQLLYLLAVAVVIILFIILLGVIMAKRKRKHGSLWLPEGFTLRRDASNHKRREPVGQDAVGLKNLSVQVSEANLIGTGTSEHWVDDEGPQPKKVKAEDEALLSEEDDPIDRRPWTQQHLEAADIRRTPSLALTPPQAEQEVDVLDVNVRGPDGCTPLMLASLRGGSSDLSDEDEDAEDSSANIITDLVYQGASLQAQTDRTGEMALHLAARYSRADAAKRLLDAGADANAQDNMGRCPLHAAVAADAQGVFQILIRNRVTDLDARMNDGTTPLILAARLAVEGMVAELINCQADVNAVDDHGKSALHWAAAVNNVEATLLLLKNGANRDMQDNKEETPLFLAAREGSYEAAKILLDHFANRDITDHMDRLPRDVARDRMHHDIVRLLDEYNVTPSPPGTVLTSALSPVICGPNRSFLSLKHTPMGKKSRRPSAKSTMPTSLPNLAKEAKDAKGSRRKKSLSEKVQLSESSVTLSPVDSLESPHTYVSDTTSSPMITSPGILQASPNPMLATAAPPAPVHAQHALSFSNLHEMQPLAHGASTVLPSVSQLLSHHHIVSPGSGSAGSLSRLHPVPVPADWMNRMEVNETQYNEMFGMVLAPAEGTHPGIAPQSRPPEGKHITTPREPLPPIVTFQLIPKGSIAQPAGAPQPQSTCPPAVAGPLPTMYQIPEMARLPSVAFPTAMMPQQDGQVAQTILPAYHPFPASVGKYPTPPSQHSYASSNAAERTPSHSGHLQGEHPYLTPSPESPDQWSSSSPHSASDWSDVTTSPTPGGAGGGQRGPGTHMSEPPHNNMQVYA
The target in assay [6] is Pro-neuregulin-1, membrane-bound isoform (Homo sapiens) (UniProt Q02297). Put plainly: NRG1 binders on small-molecule microarrays, primary screen, psychiatric disease protein project, biochemical, small-molecule microarray, fluorescence 635/667 (AID 1075).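 Also: score combines 667 nm spot fluorescence with signal to noise.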 To be noted: NRG1 binding, 635 nm fluorescence, higher = more signal.
Sequence of Pro-neuregulin-1, membrane-bound isoform (Homo sapiens) (Q02297 whole entry, looked up, the tested form may be a part, canonical isoform): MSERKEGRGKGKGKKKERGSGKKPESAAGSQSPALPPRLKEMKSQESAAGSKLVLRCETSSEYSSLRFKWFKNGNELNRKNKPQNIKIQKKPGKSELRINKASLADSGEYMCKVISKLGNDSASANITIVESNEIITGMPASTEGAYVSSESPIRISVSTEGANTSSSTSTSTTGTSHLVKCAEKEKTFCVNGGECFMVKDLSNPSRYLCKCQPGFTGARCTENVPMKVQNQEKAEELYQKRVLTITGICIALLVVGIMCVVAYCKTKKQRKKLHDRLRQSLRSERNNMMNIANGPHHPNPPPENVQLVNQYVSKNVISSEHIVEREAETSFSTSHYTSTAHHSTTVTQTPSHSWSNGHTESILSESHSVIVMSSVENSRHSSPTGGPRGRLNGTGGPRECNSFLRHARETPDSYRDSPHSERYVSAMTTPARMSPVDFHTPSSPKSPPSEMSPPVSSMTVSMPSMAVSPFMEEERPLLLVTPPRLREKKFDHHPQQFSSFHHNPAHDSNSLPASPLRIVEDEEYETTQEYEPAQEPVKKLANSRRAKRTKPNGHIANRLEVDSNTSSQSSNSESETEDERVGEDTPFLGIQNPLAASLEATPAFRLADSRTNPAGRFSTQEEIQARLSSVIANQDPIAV
In assay [7] the test system is Neuregulin-1 EGF-like domain. Kind of assay: binders of neuregulin-1 EGF-like domain, primary screen, biochemical, small-molecule microarray, 635 nm fluorescence (AID 1081).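 Also: binding of the protein to compounds printed on small-molecule microarray slides.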 As to conditions: small-molecule microarray binding, higher = more signal.
A short description of assay [8]: FRG1 promoter luciferase signal modulators, primary screen, FRG1 inhibition for FSHD, cell-based, C2C12 myotubes, firefly/Renilla luciferase, luminescence (AID 1084). As to conditions: higher = more signal, called active from +8 up or from −8 down.
The nature of assay [9]: binders of probe aFST on microarray, primary screen, stem cell growth factor project, biochemical, small-molecule microarray, fluorescence 635/667 (AID 1086).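 Also: score merges 667 nm fluorescence with signal-to-noise of each printed compound spot.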 To be noted: higher = more signal.
The nature of assay [10]: binders of probe aHhip on microarray, primary screen, stem cell growth factor project, biochemical, small-molecule microarray, fluorescence 635/667 (AID 1087).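 Also: score merges spot fluorescence at 667nm with spot signal to noise ratio.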 As to conditions: higher = more signal.
For assay [11], the system named is PRMT1 (protein arginine N-methyltransferase 1). Kind of assay: PRMT1 binders on small-molecule microarrays, primary screen, biochemical, small-molecule microarray, 635 nm fluorescence (AID 1088).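 Also: binding of Prmt1 protein to compounds spotted on small-molecule microarray slides.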 To be noted: small-molecule microarray binding, higher = more signal.
Assay [12] can be described thus: yeast growth modulation, basal conditions, primary screen, YJM789 clinical isolate, OD600, 24 h (AID 1089).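 Also: growth of clinical yeast isolate S. cerevisiae YJM 789 seeded 1000 cells per well; test concentration not given here.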 To be noted: S. cerevisiae YJM789 growth, higher = more signal, called active from +8 up or from −8 down.
Assay [13] can be described thus: fission yeast growth modulation, primary screen, strain 972, OD600, 24 h, no modulator (AID 1090).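 Also: basal condition with compound alone and no growth modifier present; test concentration not given here.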 As to conditions: S. pombe 972 growth, higher = more signal, called active from +8 up or from −8 down.
Assay [14] is described as follows: S. cerevisiae growth modulation with rapamycin, primary screen, strain BY4716, OD600, 96 h (AID 1091). Also: test concentration not given here. As to conditions: higher = more signal, called active from +8 up or from −8 down.
Assay [15] concerns the target Torsin-1A-interacting protein 2 (Homo sapiens) (UniProt Q8NFQ8). Kind of assay: LULL1 binders on small-molecule microarray, primary screen, cell lysate, human LULL1 lysate, 635/667 nm fluorescence (AID 1092).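 Also: probe is lysate of COS7 cells overexpressing human LULL1; score merges per-feature 667 nm fluorescence with signal-to-noise.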 To be noted: hLULL1 lysate binding, 635 nm fluorescence, higher = more signal.
Assay [16] in a line: E. coli growth modulation, two-sided OD650, primary screen, E. coli filamentation project, strain DRC41, 24 h (AID 1093).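 Also: MC1000 strain lacking acrAB efflux and sulA so SOS filamentation is blocked; test concentration not given here.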 To be noted: OD650, 24 h, higher = more signal, called active from +8 up or from −8 down.
Assay [17] can be described thus: small-molecule microarray binders of probe aLefty2, primary screen, biochemical, biotinylated probe, 635/667 nm fluorescence (AID 1094).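 Also: score merges spot fluorescence near 667 nm with spot signal-to-noise ratio.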 As to conditions: higher = more signal.
In assay [18] the test system is Noggin (protein binding on small-molecule microarray). Put plainly: Noggin binders on small-molecule microarray, primary screen, biochemical, 635/667 nm fluorescence (AID 1095).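 Also: score merges 667 nm feature fluorescence with signal to noise over triplicate slides.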 To be noted: 635 nm fluorescence, higher = more signal.
For assay [19], the target named is Neurogenic locus notch homolog protein 3 (Homo sapiens) (UniProt Q9UM47). Kind of assay: NOTCH3 binders on small-molecule microarray, primary screen, biochemical, 635/667 nm fluorescence (AID 1096). As to conditions: NOTCH3 binding, 635 nm fluorescence, higher = more signal.
A short description of assay [20]: small-molecule microarray binders of probe aEGFR, primary screen, biochemical, biotinylated probe, 635/667 nm fluorescence (AID 1097).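 Also: probe is a biotinylated anti-EGFR antibody binding compounds printed on slides; score combines fluorescence near 667 nm and signal to noise of each spot.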 To be noted: higher = more signal.

The structures appear in SMILES notation. Active and inactive are the calls of the source.

Sequence of Torsin-1A-interacting protein 2 (Homo sapiens) (Q8NFQ8 whole entry, looked up): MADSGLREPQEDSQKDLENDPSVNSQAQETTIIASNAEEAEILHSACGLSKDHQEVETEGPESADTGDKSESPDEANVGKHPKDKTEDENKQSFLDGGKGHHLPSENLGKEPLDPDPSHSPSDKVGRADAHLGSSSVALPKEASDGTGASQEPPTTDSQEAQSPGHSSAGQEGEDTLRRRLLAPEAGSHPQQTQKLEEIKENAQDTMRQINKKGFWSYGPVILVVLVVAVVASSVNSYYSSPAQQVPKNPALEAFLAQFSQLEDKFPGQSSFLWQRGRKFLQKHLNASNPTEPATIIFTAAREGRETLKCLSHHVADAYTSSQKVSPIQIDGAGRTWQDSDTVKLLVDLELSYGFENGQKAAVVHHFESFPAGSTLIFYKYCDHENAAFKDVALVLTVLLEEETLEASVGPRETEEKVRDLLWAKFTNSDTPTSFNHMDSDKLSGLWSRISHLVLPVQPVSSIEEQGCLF

As for `C=CC[C@]1(C(=O)N(C)C)N=C(c2ccc(OCCCO)cc2)O[C@H]1c1ccccc1`, the composite z-score is 0.334 in assay [1]; 0.184 in assay [2]; 0.229 in assay [3]; 1.14 in [4]; 0.353 in assay [5]; 1.85 in assay [6]. Besides, the composite z-score is 1.34 in [7]; 0.463 in assay [9]; 0.064 in [10]; 1.43 in assay [11]; 3.59 in assay [15]; 0.0158 in [17]. The composite z-score in assay [18] was 0.364; in [19] it was 1.14; in assay [20] it was -0.0512. Besides, the z-score in [8] was 2.28 (inactive); in [12], -1.76 (inactive); in assay [13] it was -3.16 (inactive); in [14] it was -0.979 (inactive); in assay [16], 0.896 (inactive).
`Cc1ccc(-c2cccc(=O)o2)cc1`: the composite z-score is 0.139 in assay [1]; -0.549 in [2]; -0.0973 in assay [3]; -0.304 in [4]; -0.351 in assay [5]; -0.411 in [6]. For the same molecule, the composite z-score in assay [7] was -0.596; in assay [9] it was 0.121; in [10] it was -0.353; in assay [11], -0.0072; in assay [15], -0.606; in assay [17] it was -0.183. In addition, the composite z-score in [18] is -0.175; in assay [19], -0.312; in [20] it was -0.105. The z-score in assay [8] is 5.3 (inactive); in assay [12] it was -1.91 (inactive); in assay [13] it was -1.56 (inactive); in assay [14], 1 (inactive); in assay [16], 0.0307 (inactive).
As for `COC(=O)[C@]1(Cc2ccccc2CN=[N+]=[N-])N=C(c2ccc(OCCCO)cc2)O[C@@H]1c1ccccc1`, the composite z-score in assay [1] is 0.774; in assay [2] it was -0.556; in [3] it was -0.137; in assay [4] it was -1.27; in assay [5] it was -1.24; in assay [6], 0.4. The composite z-score is -0.45 in assay [7]; -0.0581 in [9]; -0.174 in assay [10]; -0.985 in assay [11]; 0.475 in assay [15]; 0.17 in [17]. In addition, the composite z-score in assay [18] is -0.586; in assay [19], -0.601; in assay [20], -0.257. In addition, the z-score in assay [8] was -2.44 (inactive); in assay [12], 0.697 (inactive); in assay [13], -1.55 (inactive); in assay [14], 35.3 (active); in assay [16], 0.437 (inactive).
On to `N#Cc1ccc(NN2C(C(O)c3ccccc3)C=CC3C(=O)N(c4ccccc4)C(=O)C32)cc1` (stereo not given), for which the composite z-score was 0.0243 in assay [1]; -0.0347 in assay [2]; 0.111 in assay [3]; 0.379 in assay [4]; 0.639 in assay [5]; 1.15 in [6]. The composite z-score is 1.09 in assay [7]; 0.64 in [9]; -0.151 in assay [10]; -0.827 in [11]; 3.29 in assay [15]; 0.228 in assay [17]. In addition, the composite z-score in [18] was -0.229; in [19], 0.552; in assay [20], -0.0531. Besides, the z-score is 0.474 (inactive) in assay [8]; -0.541 (inactive) in assay [12]; 0.836 (inactive) in [13]; 1.77 (inactive) in assay [14]; -0.676 (inactive) in assay [16].
On to `CCCCCCC#C[Si](O[C@H](c1ccccc1)c1cn(Cc2cccc(Cl)c2)nn1)(C(C)C)C(C)C`, for which the composite z-score in assay [1] was -0.194; in [2], 0.485; in assay [3] it was -0.161; in assay [4], 0.238; in [5] it was 0.631; in assay [6], 0.485. The composite z-score in assay [7] was 0.382; in assay [9] it was -0.0431; in [10] it was -0.0994; in [11], 1; in [15], 0.416; in [17] it was -0.0719. The results for the composite z-score in [18], in [19] and in assay [20] were 0.255, 0.487 and -0.0828, respectively. Moreover, the z-score in assay [8] is -0.891 (inactive); in assay [12], -0.381 (inactive); in [13], 0.403 (inactive); in assay [14], -0.162 (inactive); in assay [16] it was 1.12 (inactive).
